# According to PubChem BioAssay AID449762 (Southern Research Specialized Biocontainment Screening …, 2010):
# Among all 330,000 compounds or so, about 1,900 (0.58%) were called active. Roughly 4% stayed inconclusive and do not appear here. Only a sample is shown. Potency and affinity values are given separately. Unmarked numbers belong to inactive results. Rule as the data show it: inconclusive = inhibition above about 70% without an active follow-up result; inactive = below that.
# Assay: M. tuberculosis growth inhibition, HTS (AID 449762);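 also: bacterial growth assessed after seven days of incubation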
# Conditions: M. tuberculosis H37Rv growth inhibition, 7H9 media; at 25 µM; active compounds read high
row,Structure (SMILES),inhibition
1,c1cncc(C2CC(c3cccs3)n3ncnc3N2)c1 (stereo not drawn),-8.25%
2,Cc1ccc2nc(/C(C#N)=C/c3ccc(O)c(O)c3)[nH]c2c1,0.8%
3,Cc1ccc2nc(/C(C#N)=C/c3ccccc3C(=O)O)[nH]c2c1,-0.89%
4,CCc1ccccc1NC(=O)CNC(=O)c1n[nH]c(=O)c2ccccc12,-6.75%
5,C=C[C@@H]1c2cc(C)ccc2N(S(=O)(=O)c2ccc(C)cc2)[C@H](c2ccccc2)C1(C#N)C#N,-12.5%
6,COc1cc(C)ccc1OCCOc1c(C)cccc1Cl,62.7%
7,COc1cc(C)ccc1OCCOc1c(Cl)cc(Cl)cc1Cl,-4.9%
8,CC(C)Oc1ccc(C(=O)NC(Cc2c[nH]c3ccccc23)C(=O)NN)cc1 (stereo not drawn),3.03%
9,CC(C)NC(=O)c1cnc(N2CCN(c3ccccn3)CC2)c2ccccc12,-4.73%
10,Cc1cc(Br)ccc1NC(=O)CN1CCN(c2ccccn2)CC1,-1.24%
11,COc1ccc(Br)cc1C(=O)Nc1ccc(Cc2ccncc2)cc1,-1.26%
12,COc1ccccc1C(=O)Nc1ccc(Cc2ccncc2)cc1,-0.58%
13,O=C(NCCc1ccc(Cl)cc1)C1CCCN(c2ncnc3c2nc2n3CCCCC2)C1 (stereo not drawn),29.1%
14,CC1CCCN(C(=O)c2ccc(-c3ccccc3Cl)o2)C1 (stereo not drawn),27.8%
15,NC(=O)C1CCN(C(=O)c2ccc(-c3ccccc3Cl)o2)CC1,-1.57%
16,COCc1cc(C)nc(SCC[N+](C)(C)CC(=O)Nc2cccc(C)c2)c1C#N,10.4%
17,CNc1nc2c(-c3ccc(Cl)cc3)nnn2c2ccccc12,8.01%
18,NNc1nc2c(-c3ccc(Cl)cc3)nnn2c2ccccc12,-3.53%
19,CCC(C)CCN1C(Nc2ccccc2)=NC[C@@H]1CC(C)C (stereo partly drawn),-0.75%
20,CN1C(C(=O)N2CCC3(CC2)OCCO3)=CC(c2ccc(F)cc2)=NS1(=O)=O,1.76%
21,Cc1nonc1OCCNCCNc1ccccc1[N+](=O)[O-],5.53%
22,Cc1nonc1OCCNc1ccc([N+](=O)[O-])c2cccnc12,2.82%

row,Structure (SMILES),inhibition
1,C#CCOCCOCCOCCNc1nc(N2CCN(C(=O)[C@H](CCC(=O)O)n3cc(C(N)Cc4ccc(O)cc4)nn3)CC2)nc(N2CCN(C(=O)[C@H](Cc3cc4ccccc4[nH]3)n3cc(C(N)CC(C)C)nn3)CC2)n1 (stereo partly drawn),-1.44%
2,C#CCOCCOCCOCCNc1nc(N2CCN(C(=O)C(CCC(=O)O)n3cc(C(N)CC(C)C)nn3)CC2)nc(N2CCN(C(=O)C(Cc3cc4ccccc4[nH]3)n3cc(C(N)Cc4ccc(O)cc4)nn3)CC2)n1 (stereo not drawn),2.57%
3,CCCNC(=O)OCc1cccnc1Sc1ccc(C)cc1,3.87%
4,CC(C)(C)OC(=O)N1CCC[C@H]1c1nnc(SCc2c(F)cccc2Cl)o1,5.9%
5,CCCNC(=O)c1ccc(-c2nc3ccccc3s2)s1,11%
6,Cc1noc(C)c1COC(=O)c1ccc(-c2nc3ccccc3s2)s1,-0.34%
7,CCCN(CC(=O)Nc1cc(Cl)ccc1Cl)C(=O)c1ccccn1,-9.27%
8,Cc1ccc(SCCN2CCC(NC(=O)OCc3ccccc3)CCC2=O)cc1 (stereo not drawn),-5.79%
9,O=C(NC1CCC(=O)N(CCSc2ccccc2)CC1)OCc1ccccc1 (stereo not drawn),1.1%
10,COc1cc(C(C(=O)NCC2CCCO2)N(C(=O)Cn2nnc3ccccc32)c2ccc(C(C)=O)cc2)ccc1O (stereo not drawn),-7.43%
11,CCCCNC(=O)C1CC(c2ccccc2[N+](=O)[O-])=NO1 (stereo not drawn),0.43%
12,CCOC(=O)c1ccc(CSc2nnc(N)s2)cc1,3.29%
13,CCOC(=O)CSc1nc(C2CC2)cc(-c2ccc(Cl)cc2)c1C#N,-4.91%
14,Cc1ccc(-c2nnc(Sc3nc4ccccc4o3)c3ccccc23)cc1,-10.4%
15,Clc1ccc(-c2nnc(Sc3nc4ccccc4o3)c3ccccc23)cc1,-4.13%
16,CCc1nc2cccnc2n1-c1ccc(CC(=O)O)cc1,-1.43%
17,Fc1ccc(N2CCN(C(=S)NCc3ccco3)CC2)cc1,1.09%
18,CC1CCCN(C(=S)SCC(=O)c2cc(Br)cc(Br)c2O)C1 (stereo not drawn),1.93%
19,O=C(CSC(=S)N1CCCC1)c1ccccc1,-7.15%
20,Cc1cc(NC(=O)CSc2n[nH]c(CC(C)C)n2)no1,-10.9%
21,Cc1ncc(CN2CCC(n3nccc3NC(=O)c3ccccc3)CC2)s1,-15.1%
22,CCn1cc2nc(SCC(=O)Nc3ccc(F)cc3F)n(Cc3ccccc3)c(=O)c2n1,-4.3%

row,Structure (SMILES),inhibition
1,CN(C)CCCN(C(=O)c1ccc(Br)s1)c1nc2cc3c(cc2s1)OCCO3,9.92%
2,CN(C)CCCN(C(=O)c1cc2cc([N+](=O)[O-])ccc2s1)c1nc2cc3c(cc2s1)OCCO3,-1.83%
3,COc1ccc(C(C[N+](=O)[O-])c2c(-c3ccccc3)cc3ccccn23)cc1 (stereo not drawn),-3.56%
4,COc1ccc(C(C[N+](=O)[O-])c2c(-c3ccccc3)cc3ccccn23)cc1OC (stereo not drawn),-0.65%
5,Cc1cccc(Cn2c(SCC(=O)Nc3ccccc3)nc3c2c(=O)[nH]c(=O)n3C)c1,-13.5%
6,CCCC(c1nnnn1CC1CCCO1)N1CCN(c2cc(Cl)ccc2C)CC1 (stereo not drawn),1.1%
7,CCCCCCCc1nc2nc(C)c(Br)c(=O)n2[nH]1,8.34%
8,CCCn1c(SCC(=O)Nc2ccc3c(c2)OCCO3)nnc1-c1ccco1,-7.16%
9,O=C(C[C@H]1C/C=C\C[C@H](NC(=O)OCC2c3ccccc3-c3ccccc32)C(=O)OC[C@@H]2CCCN2C1=O)N[C@H](CO)Cc1ccccc1,-0.02%
10,O=C(C[C@@H]1C/C=C\C[C@H](NC(=O)OCC2c3ccccc3-c3ccccc32)C(=O)OC[C@@H]2CCCN2C1=O)N[C@@H](CO)Cc1ccccc1,1.79%
11,Cc1occc1-c1nnc(SCC(=O)N(C)c2ccccc2)n1C,-1.83%
12,CC(=O)c1ccc(OCC(O)COc2ccc(C(C)=O)cc2)cc1,6.86%
13,CC(C)(c1ccccc1)c1ccc(OCC(O)CN2CCCC2)cc1 (stereo not drawn),1.65%
14,O=C(O)c1ccc(NC(=O)c2cccc(S(=O)(=O)Nc3ccc(C(=O)O)cc3)c2)cc1,-1.83%
15,O=C(CN1CCN(c2ccc(O)cc2)CC1)Nc1ccccc1C(=O)NCCc1ccccc1,-9.61%
16,COc1ccccc1N1CCN(CC(=O)Nc2ccccc2C(=O)NCCc2ccccc2)CC1,33.8%
17,COc1cc(NS(=O)(=O)c2cc3c(cc2C)NC(=O)CO3)cc(OC)c1,-11.6%
18,OC(COc1ccc(Cl)cc1Cl)Cn1ccnc1 (stereo not drawn),-1.41%
19,OC(Cn1ccnc1)c1ccc(Cl)cc1Cl (stereo not drawn),-8.18%
20,CCOC(=O)C1=C(CC)Nc2ccccc2N/C1=N\S(=O)(=O)c1ccccc1OC,-0.62%
21,CC1(C)Cc2c(sc(NC(=O)C(C)(C)C)c2C#N)C(C)(C)N1,-3.46%
22,Cc1ccc(N=c2ssnc2Cl)cc1,0.3%

row,Structure (SMILES),inhibition
1,COc1cc(N=c2ssnc2Cl)cc(OC)c1OC,-3.23%
2,O=C(O)c1ccc(S(=O)(=O)N2CCC(n3nnc4cc(C(F)(F)F)ccc43)CC2)cc1,1.41%
3,C/C(=N\Nc1cc(Cl)nc(C)n1)c1ccc(C)cc1,66.8%
4,C/C(=N\Nc1cc(Cl)nc(C)n1)c1ccccc1,5.34%
5,Cc1ccc(S(=O)(=O)N2CCN(C(=O)COC(=O)/C=C/c3ccc(F)cc3)CC2)c(C)c1,-1.22%
6,CCCOc1ccc(N2CC(C(=O)Nc3ccccc3C(=O)NC)CC2=O)cc1 (stereo not drawn),-2.1%
7,O=C(CSc1ncnc2nc[nH]c12)c1ccccc1,9.21%
8,COc1ccc(C(=O)CSc2ncnc3nc[nH]c23)cc1,-0.73%
9,O=C(c1ccc(Cl)cc1)C1CCN(C(=O)c2ccc(F)cc2)CC1,4.03%
10,Cc1cc(C)cc(OC(=O)CCN2C(=O)c3ccccc3C2=O)c1,-5.68%
11,Cc1ccc(OC(=O)CN2C(=O)c3ccccc3C2=O)cc1C,-4.28%
12,CC(C)c1ccc(OCC(=O)N(Cc2ccco2)C2CCS(=O)(=O)C2)cc1 (stereo not drawn),11.8%
13,CCC(=O)N1CC(=O)Nc2ccc(F)cc2C1c1ccccc1 (stereo not drawn),-3.58%
14,CC(C)NC(=O)N(C)C[C@H]1Oc2c(NC(=O)C3CC3)cccc2C(=O)N([C@H](C)CO)C[C@@H]1C,1.1%
15,CCOc1cccc(N(C(=O)C2COc3ccccc3O2)C(C(=O)NC2CCCCC2)c2ccc(O)cc2)c1 (stereo not drawn),-4.43%
16,CC(C)CCNC(=O)C(c1ccc(O)cc1)N(Cc1cccs1)C(=O)C1COc2ccccc2O1 (stereo not drawn),22.4%
17,CC(=O)N1CCOc2ccc(S(=O)(=O)N3CCC(C(=O)Nc4ccc(C)c(C)c4)CC3)cc21,5.83%
18,CC(Oc1ccc2c3c(c(=O)oc2c1)CCCC3)C(=O)NCc1ccccn1 (stereo not drawn),33.2%
19,CC(Oc1cc2oc(=O)c3c(c2cc1Cl)CCC3)C(=O)NCc1ccccn1 (stereo not drawn),31%
20,CCNc1cc(N2CCN(C)CC2)ccc1[N+](=O)[O-],-1.18%
21,COc1cccc(NC(=S)N2CCc3cc(OC)c(OC)cc3C2)c1,1.01%
22,CCOc1ccc(S(=O)(=O)N(C)c2ccc(OCC(=O)NCc3ccc(C(=O)OC)cc3)cc2)cc1,-3.45%
